# Counter-ions that a name gives are not always drawn.
# Tested on: S. cerevisiae BY4741 (wild-type), vegetative growth in YPD; in the data active = 2 or more and inactive = the rest
# Experiment: growth sensitivity score (doubling time z-score vs DMSO controls); higher = slower growth, strongly negative scores also mark growth inhibition (complete suppression), active = hit call of the paper
# Procedure, shortened: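 Yeast (Saccharomyces cerevisiae BY4741 and AD1-9) was grown in rich medium in microtiter plates from a starting OD600 of 0.065, with optical density read every 15 min over 24 hours. The growth sensitivity score was the difference between compound and solvent-only means, divided by the solvent-only standard deviation. Every experiment had eight solvent-only wells.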
row,SMILES,growth sensitivity score
1,"C[C@H]1[C@H](OC(=O)CCC(=O)O)O[C@@H]2O[C@@]3(C)CC[C@H]4[C@H](C)CC[C@@H]1[C@@]24OO3 [Artesunate] (stock concentration (mM, diluted 1:100): 10)",2.81 (active)
2,"COc1cc(C)c(Cc2cnc(N)nc2N)cc1OC [Ormetoprim] (stock concentration (mM, diluted 1:100): 10)",-1.06 (inactive)
3,"CCCc1nc(C)c2c(=O)nc(-c3cc(S(=O)(=O)N4CCN(CC)CC4)ccc3OCC)[nH]n12 [Vardenafil citrate] (stock concentration (mM, diluted 1:100): 7.2)",-0.19 (inactive)
4,"CCC(C)(C)N=C(NC#N)Nc1cccnc1 [Tocris-1355] (stock concentration (mM, diluted 1:100): 9.9)",0.46 (inactive)
5,"CC1=C(C(=O)O)N2C(=O)[C@@H](NC(=O)[C@H](N)c3ccccc3)[C@H]2SC1 [Cephalexin monohydrate] (stock concentration (mM, diluted 1:100): 10)",0.27 (inactive)
6,"CN(C)CCC(c1ccc(Cl)cc1)c1ccccn1 (centres undefined) [Chlorpheniramine] (stock concentration (mM, diluted 1:100): 10)",-0.56 (inactive)
7,"C[C@@H]1O[C@@H](OC[C@H]2O[C@@H](Oc3c(-c4ccc(O)c(O)c4)oc4cc(O)cc(O)c4c3=O)[C@H](O)[C@@H](O)[C@@H]2O)[C@H](O)[C@H](O)[C@H]1O [Rutin] (stock concentration (mM, diluted 1:100): 10)",-2.67
8,"CC(C)NCC(O)COc1ccc(COCCOC(C)C)cc1 (centres undefined) [Bisoprolol fumarate] (stock concentration (mM, diluted 1:100): 8.5)",0.65 (inactive)
9,"CC[C@H](C)C(=O)O[C@H]1C[C@H](O)C=C2C=C[C@H](C)[C@H](CC[C@@H](O)C[C@@H](O)CC(=O)O)[C@H]21 [Pravastatin sodium] (stock concentration (mM, diluted 1:100): 9.5)",0.4 (inactive)

# Reference: the supplement of paper PMC3414501
